Here are results for seven compounds from PubChem BioAssay (NCI).

Assay in all cases: NCI-60 one-dose screen, 48 h (100 = growth as untreated, 0 = no growth, -100 = all killed)
For one assay, the system named is SK-MEL-2 melanoma. The settings on record: 10 µM unless noted.
A further assay deals with EKVX NSCLC. The settings on record: 10 µM unless noted.
Another assay deals with SN12C renal. The settings on record: 10 µM unless noted.
In the next assay the test system is UO-31 renal. The settings on record: 10 µM unless noted.
The test system of another assay is TK-10 renal. The settings on record: 10 µM unless noted.
A further assay deals with ACHN renal. The settings on record: 10 µM unless noted.
The test system of the next assay is CAKI-1 renal. The settings on record: 10 µM unless noted.
A further assay relates to A498 renal. The settings on record: 10 µM unless noted.
The next assay relates to CCRF-CEM leukemia. The settings on record: 10 µM unless noted.
The next assay deals with MOLT-4 leukemia. The settings on record: 10 µM unless noted.
The subject of a further assay is SR leukemia. The settings on record: 10 µM unless noted.
The next assay deals with RPMI-8226 leukemia. The settings on record: 10 µM unless noted.
The subject of another assay is OVCAR-8 ovarian. The settings on record: 10 µM unless noted.
A further assay has as its system OVCAR-5 ovarian. The settings on record: 10 µM unless noted.
For another assay, the system named is OVCAR-4 ovarian. The settings on record: 10 µM unless noted.
Another assay relates to SK-OV-3 ovarian. The settings on record: 10 µM unless noted.
Another assay has as its system IGROV1 ovarian. The settings on record: 10 µM unless noted.
For the next assay, the system named is OVCAR-3 ovarian. The settings on record: 10 µM unless noted.
Another assay deals with HS 578T breast. The settings on record: 10 µM.
The next assay has as its system NCI/ADR-RES ovarian. The settings on record: 10 µM unless noted.

SMILES strings stand for the structures. This is part of a sample that, as a whole, favours compounds with a hit. Of some 83,000 tested, about 20% had one in any assay.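 Each cell line was grown in a 96-well plate and treated with one concentration of compound for 48 hours. Values below 10 were considered active.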 Unmarked numbers belong to inactive results. Activity calls are given as the source filed them.

Take `O=S(=O)(NCC[C@@H]1C[C@H]1c1ccc2ccccc2c1)c1ccc(C(F)(F)F)cc1`: the growth in the assay with SK-MEL-2 melanoma is 104%; with EKVX NSCLC it was 91.1%; in the assay on SN12C renal, 92.9%; in the assay with UO-31 renal, 81.7%; in the assay on TK-10 renal, 100%; with ACHN renal, 99.2%. For the same compound, the growth was 79.4% with CAKI-1 renal; 94.2% in the assay with A498 renal; 85% in the assay on CCRF-CEM leukemia; 84.3% with MOLT-4 leukemia; 92.7% in the assay on SR leukemia; 76% in the assay on RPMI-8226 leukemia. In addition, the growth was 97.4% in the assay with OVCAR-8 ovarian; 99.3% with OVCAR-5 ovarian; 79.6% in the assay on OVCAR-4 ovarian; 103% in the assay on SK-OV-3 ovarian; 92% in the assay on IGROV1 ovarian; 101% in the assay on OVCAR-3 ovarian. For the same compound, the growth was 89.6% with HS 578T breast and 94.3% in the assay with NCI/ADR-RES ovarian.

`C[C@]12CCc3nc(Nc4ccc(O)cc4)sc3C1=CC[C@@H]1[C@@H]2CC[C@]2(C)/C(=N/NC(N)=S)CC[C@@H]12`: the growth in the assay on SK-MEL-2 melanoma was -13.5% (active); in the assay on EKVX NSCLC it was -19.1% (active); in the assay with SN12C renal, -46.7% (active); with UO-31 renal it was -42% (active); in the assay on TK-10 renal, -7.19% (active); in the assay on ACHN renal it was -72.4% (active). The growth in the assay with CAKI-1 renal was -36.2% (active); in the assay on A498 renal, 93.1%; with CCRF-CEM leukemia, -7.49% (active); in the assay on MOLT-4 leukemia, -5.84% (active); with SR leukemia it was -5.27% (active); in the assay on RPMI-8226 leukemia, -16.3% (active). The growth in the assay on OVCAR-8 ovarian is 4.45% (active); with OVCAR-5 ovarian, 49.9%; with OVCAR-4 ovarian it was -16.9% (active); with SK-OV-3 ovarian, -19% (active); with IGROV1 ovarian, -61.2% (active); in the assay with OVCAR-3 ovarian, -68.8% (active). Moreover, the growth in the assay on HS 578T breast is -4.57% (active); in the assay on NCI/ADR-RES ovarian it was 15%.

Take `COc1cc2nccc(Oc3ccc(NC(=O)C4(C(=O)Nc5ccc(F)cc5)CC4)cc3)c2cc1OC(=O)c1ccc(N)cc1`: the growth was 31.3% in the assay with SK-MEL-2 melanoma; 25.7% in the assay on EKVX NSCLC; 27.6% in the assay with SN12C renal; 9.18% (active) in the assay on UO-31 renal; 72.2% in the assay with TK-10 renal; 39.5% in the assay with ACHN renal. The growth with CAKI-1 renal is 20.9%; in the assay with A498 renal it was 64%; in the assay with CCRF-CEM leukemia, 27.8%; with MOLT-4 leukemia, 3.73% (active); with SR leukemia it was 9.85% (active); in the assay with RPMI-8226 leukemia it was 10.4%. The growth was 51.9% in the assay on OVCAR-8 ovarian; 31% in the assay on OVCAR-5 ovarian; 51.7% in the assay with OVCAR-4 ovarian; 69.6% with SK-OV-3 ovarian; 60.7% with IGROV1 ovarian; 47.5% with OVCAR-3 ovarian. Moreover, the growth with HS 578T breast is -16.9% (active); in the assay with NCI/ADR-RES ovarian, 35.5%.

Turning to `Nc1nc(N)c2cc(Sc3ccc(Cl)cc3)ccc2n1`, the growth with SK-MEL-2 melanoma is 50.7%; with EKVX NSCLC, 33.6%; in the assay on SN12C renal, 29.7%; in the assay with UO-31 renal, 21.6%; in the assay on TK-10 renal, 43%; in the assay with ACHN renal it was 23%. The growth is 13.5% with CAKI-1 renal; 63.6% in the assay on A498 renal; 41.5% with CCRF-CEM leukemia; 25.8% with MOLT-4 leukemia; 7.93% (active) in the assay with SR leukemia; 20.1% in the assay on RPMI-8226 leukemia. The growth with OVCAR-8 ovarian was 34.8%; in the assay with OVCAR-5 ovarian, 39.4%; with OVCAR-4 ovarian, 70.2%; with SK-OV-3 ovarian it was 59.7%; with IGROV1 ovarian, 22.9%; with OVCAR-3 ovarian, 25.7%. For the same compound, the figures for the growth with HS 578T breast and with NCI/ADR-RES ovarian were 45.4% and 36.2%, respectively.

Take `CC[C@H](Nc1nc(N)nc(N)c1Cl)c1nc2cccc(NCc3ccc(C(=O)NO)cc3)c2c(=O)n1-c1ccccc1`: the growth in the assay on SK-MEL-2 melanoma is 71.5%; in the assay with EKVX NSCLC, 42%; with SN12C renal, 10%; with UO-31 renal, 20.6%; with TK-10 renal, -1.39% (active); in the assay with ACHN renal it was 3.82% (active). In addition, the growth in the assay with CAKI-1 renal was 39.6%; in the assay on A498 renal it was -12.7% (active); in the assay on CCRF-CEM leukemia it was 7.44% (active); with MOLT-4 leukemia, 0.294% (active); in the assay on SR leukemia it was -5.94% (active); in the assay with RPMI-8226 leukemia, 3.83% (active). Besides, the growth in the assay with OVCAR-8 ovarian is -29.1% (active); in the assay on OVCAR-5 ovarian it was 21.9%; in the assay on OVCAR-4 ovarian, 5.36% (active); in the assay with SK-OV-3 ovarian, -14.4% (active); with IGROV1 ovarian, -46.6% (active); in the assay with OVCAR-3 ovarian, -22.1% (active). Besides, the growth is 20.9% with HS 578T breast and 81.8% in the assay with NCI/ADR-RES ovarian.

As to `Nc1n[nH]c2ccc([C@@H]3Nc4c(F)cc5[nH]ncc5c4[C@H]4C5CCC(C5)[C@@H]34)cc12` (stereo not given in full), the growth with SK-MEL-2 melanoma was 53.7%; in the assay with EKVX NSCLC it was 31.7%; in the assay on SN12C renal, 22.6%; with UO-31 renal, 28.2%; in the assay with TK-10 renal, 61%; with ACHN renal it was 22.7%. Also, the growth in the assay with CAKI-1 renal was 17.3%; with A498 renal it was -28.6% (active); in the assay with CCRF-CEM leukemia it was 18.1%; in the assay with MOLT-4 leukemia, 22.9%; in the assay on SR leukemia it was 42.8%; with RPMI-8226 leukemia, 21.3%. In addition, the growth is 22% in the assay with OVCAR-8 ovarian; 30.8% in the assay with OVCAR-5 ovarian; 29.4% with OVCAR-4 ovarian; 39.1% with SK-OV-3 ovarian; 20.9% in the assay on IGROV1 ovarian; -16.7% (active) in the assay on OVCAR-3 ovarian. Besides, the growth in the assay with HS 578T breast was 20.9%; in the assay on NCI/ADR-RES ovarian, 13.8%.

Regarding `Oc1[nH]c2ccccc2c1/C=c1/ccc2c(c1)N=C(c1ccc(C(F)(F)F)cc1)N=2`, the growth in the assay with SK-MEL-2 melanoma is 27.9%; in the assay with EKVX NSCLC, 51.1%; in the assay on SN12C renal, 63.7%; in the assay on UO-31 renal, 73.1%; in the assay with TK-10 renal it was 75.5%; with ACHN renal, 58.7%. Further, the growth is 32.8% with CAKI-1 renal; 35% in the assay on A498 renal; 8.28% (active) with CCRF-CEM leukemia; 35.5% in the assay on MOLT-4 leukemia; 12.1% with SR leukemia; 35.6% in the assay on RPMI-8226 leukemia. Moreover, the growth in the assay on OVCAR-8 ovarian was 70.5%; in the assay on OVCAR-5 ovarian, 72.3%; in the assay with OVCAR-4 ovarian, 69.1%; in the assay with SK-OV-3 ovarian, 82.7%; with IGROV1 ovarian it was 41.3%; in the assay on OVCAR-3 ovarian, 25.8%. Besides, the growth is 49.1% with HS 578T breast and 69.1% with NCI/ADR-RES ovarian.
